Sampled rows, rich in hits. Any-hit rate of the full collection: about 2.6%.
ABHD5-PLIN5 inh – ABHD5-PLIN5 protein interaction inhibition. Split G. princeps luciferase complementation, luminescence, 4 h. 0.78% of 360,000 active. inhibition, % at 4 µM. Q00G26+Q8WTS1;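 active = inhibition above the mean inhibition across every tested compound plus 3 SD, cut at about 22% in these data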;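 also: 0% = DMSO only wells and the 100% control is not disclosed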
NOD2 RIPK2 PPI – blocks binding of human NOD2 to RIPK2; CHO BLA complementation NOD2-RIPK2, CCF4 ratio; inhibition, % at 4.98 µM; 0.38% of 360,000 active; AID 624267; in the data active = inhibition above about 21%;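 also: 0% = vehicle only and 100% = reference blocker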
TLR4 MyD88 comp – inhibitors of human TLR4-MyD88 binding. inhibition, % at 8.4 µM. 0.18% of 200,000 active. O00206+Q99836. HeLa CL3-4 TLR4/MyD88 BLA complementation, FRET ratio; in the data active = inhibition above about 25%;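 also: 0% = vehicle and 100% = reference inhibitor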
Exocytosis inh – lytic granule exocytosis inhibition; 0.66% of 360,000 active; inhibition, % at 10 µM; TALL-104 LAMP-1 surface exposure, flow cytometry; cells stimulated with thapsigargin and PMA;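 active = inhibition above about 55%, limit read from the data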
PRMT1 inh – inhibitors of human PRMT1; recombinant PRMT1, activity-based probe fluorescence polarization; inhibition, % at 2.79 µM; 1.3% of 370,000 active;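 active = inhibition above about 21% made by adding two undisclosed values, limit read from the data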
TLR9-MyD88 block – inhibitors of human TLR9-MyD88 binding. Q9NR96+Q99836. CHO BLA complementation TLR9-MyD88, CCF4 FRET ratio. inhibition, % at 4.98 µM. 0.21% of 340,000 active. AID 504734;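 active = inhibition above the mean over all tested compounds plus 3 SD, cut at about 21% in these data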;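 also: 0% = DMSO only wells and 100% = clavulanate BLA inhibitor control wells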
Target sequence (Q99836 whole entry, looked up): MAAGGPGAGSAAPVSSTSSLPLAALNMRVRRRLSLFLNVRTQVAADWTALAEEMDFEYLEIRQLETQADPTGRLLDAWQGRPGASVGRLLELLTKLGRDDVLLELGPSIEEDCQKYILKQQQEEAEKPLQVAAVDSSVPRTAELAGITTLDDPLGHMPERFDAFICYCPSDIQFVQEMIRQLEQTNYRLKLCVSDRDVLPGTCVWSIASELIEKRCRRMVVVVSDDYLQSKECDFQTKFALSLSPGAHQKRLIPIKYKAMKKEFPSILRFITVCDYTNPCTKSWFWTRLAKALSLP
Target sequence (Q9NR96 whole entry, looked up): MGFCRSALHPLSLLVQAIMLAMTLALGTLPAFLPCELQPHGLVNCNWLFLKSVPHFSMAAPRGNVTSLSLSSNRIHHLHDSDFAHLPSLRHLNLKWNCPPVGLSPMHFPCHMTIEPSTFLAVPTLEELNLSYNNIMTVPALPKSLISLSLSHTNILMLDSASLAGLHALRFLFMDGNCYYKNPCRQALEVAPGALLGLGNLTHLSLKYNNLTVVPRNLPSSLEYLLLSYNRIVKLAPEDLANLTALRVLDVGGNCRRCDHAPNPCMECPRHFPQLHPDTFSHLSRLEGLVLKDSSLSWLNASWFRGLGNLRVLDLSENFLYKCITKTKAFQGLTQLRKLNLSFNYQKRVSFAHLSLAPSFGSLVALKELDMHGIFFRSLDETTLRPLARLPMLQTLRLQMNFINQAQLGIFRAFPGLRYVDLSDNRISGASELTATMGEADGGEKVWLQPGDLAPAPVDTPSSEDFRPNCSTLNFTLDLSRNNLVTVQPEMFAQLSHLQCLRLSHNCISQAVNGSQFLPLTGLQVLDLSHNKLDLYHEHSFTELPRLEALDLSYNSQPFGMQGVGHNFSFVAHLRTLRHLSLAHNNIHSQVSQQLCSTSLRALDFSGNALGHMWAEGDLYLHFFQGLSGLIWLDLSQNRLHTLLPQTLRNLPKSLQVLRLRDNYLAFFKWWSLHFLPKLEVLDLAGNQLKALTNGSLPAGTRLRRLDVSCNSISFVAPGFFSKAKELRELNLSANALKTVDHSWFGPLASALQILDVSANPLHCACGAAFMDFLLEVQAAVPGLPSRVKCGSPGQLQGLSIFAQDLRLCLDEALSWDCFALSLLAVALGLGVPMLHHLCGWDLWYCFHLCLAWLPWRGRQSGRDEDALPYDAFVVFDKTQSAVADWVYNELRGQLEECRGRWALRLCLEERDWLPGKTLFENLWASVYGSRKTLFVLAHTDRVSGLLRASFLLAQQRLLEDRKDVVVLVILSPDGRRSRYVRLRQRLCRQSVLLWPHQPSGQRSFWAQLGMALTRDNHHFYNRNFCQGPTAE
The depositor's hits bear a star; . = no result given.

SMILES | ABHD5-PLIN5 inh | NOD2 RIPK2 PPI | TLR4 MyD88 comp | Exocytosis inh | PRMT1 inh | TLR9-MyD88 block
Cc1ccc(S(=O)(=O)N2CCOCC2)cc1NC(=O)CSc1nc(N)cc(=O)[nH]1 | -9.5 | 12.2 | . | -4.7 | 22.7* | 5.5
CC(C(=O)O)N1C(=O)/C(=C/C=C/c2ccco2)SC1=S (configuration not stated) | 7.7 | 0.5 | -6.2 | 5.4 | 56.2* | 0.6
COC(=O)C12C=C3CC(c4ccc(C(F)(F)F)cc4)=C3C(=O)N1Cc1[nH]c3ccccc3c1C2 (configuration not stated) | . | . | . | . | 1.6 | .
CC1(C)CC(CC(=O)NNc2nc(-c3ccccc3)cs2)C(=O)O1 (configuration not stated) | -4.8 | -1.4 | -2.1 | 13.3 | 6.0 | 7.0
Nc1cc2nsnc2cc1Br | 9.4 | 6.2 | 1.4 | 23.8 | 40.4* | -13.0
Cc1cc2c(cc1C)CSC(c1ccc3ccccc3c1O)SC2 | -10.9 | -2.9 | 6.9 | -4.0 | 0.8 | -1.5
CC(C)COc1ccc(-c2nnc(-c3ccco3)o2)cc1 | -0.6 | -2.8 | 4.3 | 4.7 | 1.9 | 11.3
COc1cc(/C=C2/SC(=Nc3ccc(O)cc3)NC2=O)cc(OC)c1O | 1.8 | -0.7 | 2.5 | -2.9 | -0.8 | -2.0
CC(C)(C)OC(=O)/C=C/[C@@H](CCCCl)Sc1ccc(C(C)(C)C)cc1 | . | . | . | . | 3.5 | .
Cc1cccc(N2CCN(C(=O)Cn3sc4nc(C)cc(C)c4c3=O)CC2C)c1 (configuration not stated) | 82.4* | 22.9* | -6.5 | 6.6 | . | 16.3
CC(C)(C)c1csc(NNC(=O)c2ccc(Br)cc2)n1 | -6.0 | 1.8 | -4.7 | 2.8 | 23.3* | 4.2
COc1ccc2c(c1)-c1nc(/N=C/c3ccc(O)cc3)sc1CC2 | -2.6 | -1.4 | -7.2 | -7.7 | 36.4* | 7.9
COc1ccccc1CNC(=O)c1sccc1C | -7.1 | -4.3 | . | -10.9 | 3.5 | 2.1
O=C(CCNc1ccc(Cc2ccncc2)cc1)c1ccc([N+](=O)[O-])cc1 | 3.8 | 3.5 | -13.7 | 89.5* | 36.1* | 1.9
C#CCNC(=O)C[C@H]1C[C@@]2(C(=O)OC)C(=C[C@H](C(C)(C)C)O[C@@H]2C)N(Cc2ccc(Cl)cc2Cl)C1=O | . | . | . | . | 1.8 | .
Cc1cc(C)c(C(=O)/C=C/c2ccc(C(C)C)cc2)c(=O)[nH]1 | 37.0* | -1.5 | -6.5 | -3.2 | -1.2 | 2.0
CCC(CNc1cc(OC)cc2cccnc12)NC1CCCCC1 (configuration not stated) | -11.0 | -4.6 | . | 39.9 | 32.2* | -6.6
Cc1onc(-c2ccccc2)c1C(=O)OCC(=O)c1ccc(F)cc1 | -2.7 | -12.2 | . | 1.4 | -3.1 | 0.0
COc1ccc(/C=C/c2cc(C(F)(F)F)[nH]c(=O)n2)cc1OC | 22.3* | 1.2 | 11.5 | 8.5 | -2.4 | .
CCCCN1C(=O)Cc2c1nc(N)c1c(N)nc(N(CCC)CCC)c(C#N)c21 | -12.8 | -12.9 | 2.6 | 71.6* | 17.2 | 4.4
CC(=O)/C=C/n1c(=S)oc2ccccc21 | . | . | 16.1 | . | 22.9* | .
O=c1c2c3c(sc2ncn1/N=C/c1ccc([N+](=O)[O-])o1)CCCC3 | 4.9 | 10.4 | -8.8 | 83.3* | 0.8 | -0.3
CCOC(=O)C1(CCOc2ccccc2)CCN(Cc2cccc(OCCO)c2)CC1 | -5.4 | -2.1 | . | 37.2 | -4.0 | -3.9
COc1ccc(C(NC(=O)/C=C/c2ccco2)c2ccc(OC)c(OC)c2)cc1 (configuration not stated) | 11.8 | -1.2 | 5.0 | 6.9 | 24.5* | 0.1
O=C(O)CCCC(=O)OCCCc1cc2ccccc2c(=O)o1 | . | . | . | . | 3.2 | .
Cc1ccc(C)c(S(=O)(=O)Nc2cc(SCC(=O)O)c(O)c3ccccc23)c1 | 11.6 | 2.8 | -23.5 | 78.5* | . | -0.6
COc1ccc(N=C2S/C(=C\c3ccc(N4CCOCC4)o3)C(=O)N2CCc2c[nH]c3ccccc23)cc1 | 72.2* | 32.8* | 4.0 | 82.1* | . | -0.3
CCOC(=O)c1cc2c(=O)n3cccc(C)c3nc2n(Cc2ccco2)c1=NC(=O)c1ccccc1 | 22.3* | -9.8 | -2.3 | 17.3 | 7.4 | 10.6
COc1cc(C(=O)NC2CCCCN(C)C2=O)cc(OC)c1OC (configuration not stated) | . | . | . | . | -3.9 | .
